Measured values taken from PubChem BioAssay (NCI).
About 79,000 compounds went through this panel and 15% of them were active in at least one assay; those are over-represented in the sample as a whole. Active and inactive are the calls of the source. No stated cut-off is given here; in the data, active means growth inhibition above about 70%; inactive means the rest.

Assays:
[1] = NCI Yeast Anticancer Drug Screen. Data for the wt1 strain (AID 149);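 further: 0% = growth of vehicle-treated wt1 cultures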; details: S. cerevisiae wt1 strain (SPY 50644) growth inhibition, stronger effect = higher value
Procedure, shortened: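 wt1 yeast, compound-treated; % growth inhibition vs vehicle control.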

[2] = NCI Yeast Anticancer Drug Screen. Data for the mgt1 strain (AID 153); details: S. cerevisiae mgt1 mutant growth inhibition, stronger effect = higher value
Procedure, shortened: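 Measured: inhibition of mgt1 yeast growth by compound, normalized to vehicle-treated cultures.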

[3] = NCI Yeast Anticancer Drug Screen. Data for the rad50 strain (AID 155);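 further: 0% = growth of vehicle-only cultures of the same strain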; details: S. cerevisiae rad50 strain growth inhibition, stronger effect = higher value
Procedure, shortened: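 Genetically altered yeast (DNA repair pathway); compound treatment; growth inhibition vs vehicle ctrl.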

[4] = NCI Yeast Anticancer Drug Screen. Data for the mec2-1 strain (AID 157); details: S. cerevisiae mec2-1 strain, stronger effect = higher value
Procedure, shortened: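 Using mec2-1 yeast: add compound, measure growth, express inhibition versus vehicle-treated cultures.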

[5] = NCI Yeast Anticancer Drug Screen. Data for the rad14 strain (AID 159);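 further: 0% = growth of vehicle-treated control cultures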; details: S. cerevisiae rad14 strain growth inhibition, stronger effect = higher value
Procedure, shortened: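 Test compounds were applied to a repair-deficient yeast strain. Its growth was then compared with that of cultures given vehicle alone, and inhibition was expressed relative to those controls.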

[6] = NCI Yeast Anticancer Drug Screen. Data for the sgs1 mgt1 strain (AID 161);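 further: 0% = growth of cultures given vehicle only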; details: S. cerevisiae sgs1 mgt1 strain, stronger effect = higher value
Procedure, shortened: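 Growth of a repair-deficient yeast mutant was monitored after compound treatment and expressed as inhibition relative to vehicle-treated cultures.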

[7] = NCI Yeast Anticancer Drug Screen. Data for the CLN2oe strain (AID 163);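 further: 0% = growth of vehicle-only control cultures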; details: S. cerevisiae CLN2oe strain, stronger effect = higher value
Procedure, shortened: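 Whole-cell yeast growth assay. A strain engineered for altered cell-cycle control received compound, and inhibition relative to vehicle-treated cultures was recorded.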

[8] = NCI Yeast Anticancer Drug Screen. Data for the cln2 rad14 strain (AID 165);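 further: 0% = growth equal to vehicle treated cultures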; details: S. cerevisiae cln2 rad14 strain, stronger effect = higher value
Procedure, shortened: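 Yeast strain cln2 rad14, bearing defects in cell cycle control and DNA repair, serves as the test system; values reflect growth inhibition compared with vehicle.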

[9] = NCI Yeast Anticancer Drug Screen. Data for the bub3 strain (AID 167); details: S. cerevisiae bub3 mutant strain, stronger effect = higher value
Procedure, shortened: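 Yeast carrying a defined mutation is treated with each compound, and growth is compared with that of vehicle-exposed cells to give inhibition.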

[10] = NCI Yeast Anticancer Drug Screen. Data for the wt2 strain (AID 169);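 further: 0% = growth of vehicle-treated yeast cultures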; details: S. cerevisiae wt2 strain growth inhibition, stronger effect = higher value
Procedure, shortened: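 Treated yeast vs. vehicle-treated yeast: growth inhibition determined.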

[11] = NCI Yeast Anticancer Drug Screen. Data for the mlh1 strain (AID 171);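 further: 0% = growth of vehicle-treated control cultures of the same strain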; details: S. cerevisiae mlh1 strain growth inhibition, stronger effect = higher value
Procedure, shortened: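 A yeast strain with a defined genetic lesion serves as the test organism. Cultures receive compound or vehicle, and growth is measured.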

[12] = NCI Yeast Anticancer Drug Screen. Data for the sgs1 strain (AID 173);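 further: 0% = growth of vehicle-only control cultures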; details: S. cerevisiae sgs1 mutant, stronger effect = higher value
Procedure, shortened: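 A genetically defined yeast mutant is incubated with the test compound, and its growth is compared to that of the same strain given vehicle.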

[13] = NCI Yeast Anticancer Drug Screen. Data for the mlh1 rad18 strain (AID 175); details: S. cerevisiae mlh1 rad18 strain growth inhibition, stronger effect = higher value
Procedure, shortened: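 Steps: expose repair-defective yeast to compound; measure growth; express inhibition against vehicle-treated controls.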

[14] = NCI Yeast Anticancer Drug Screen. Data for the rad18 strain (AID 177); details: S. cerevisiae rad18 mutant growth inhibition, stronger effect = higher value
Procedure, shortened: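 Measured value is growth inhibition of a yeast strain bearing a DNA repair alteration, referenced to vehicle-treated cells.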

[15] = NCI Yeast Anticancer Drug Screen. Data for the rad52 strain (AID 147);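 further: 0% = growth of vehicle-treated control cultures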; details: S. cerevisiae rad52 mutant growth inhibition, stronger effect = higher value
Procedure, shortened: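 Here a repair-compromised yeast strain receives each compound; its growth is then quantified and normalised to vehicle-only controls.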

[16] = NCI Yeast Anticancer Drug Screen. Data for the rad50EPP+ strain (AID 151);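 further: 0% = growth of vehicle-treated control cultures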; details: S. cerevisiae rad50 mutant strain, stronger effect = higher value
Procedure, shortened: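 Read-out is yeast growth inhibition relative to vehicle; cells used were the rad50EPP+ strain.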

[17] = at 5.0 µM (retest, dose inferred, filed as 0.5)
[18] = at 50.0 µM (retest, dose inferred, filed as 5.0)

Measured: growth inhibition

COc1ccccc1/C=C\C(=O)C1COCN1 (centres undefined)
active: [1]; at 100.0 µM 99% | [2]; at 100.0 µM 99% | [3]; at 33.0 µM 95% | [3]; [18] 82% | [3]; at 50.0 µM 97.2% | [3]; at 100.0 µM 98% | [4]; at 50.0 µM 98.7% | [4]; at 100.0 µM 99% | [5]; at 100.0 µM 99% | [6]; [18] 75% | [6]; at 50.0 µM 84.7% | [7]; at 100.0 µM 98% | [9]; at 50.0 µM 97.3% | [9]; at 100.0 µM 99% | [10]; at 100.0 µM 99% | [11]; at 33.0 µM 83% | [11]; at 100.0 µM 99% | [12]; at 33.0 µM 92% | [12]; at 100.0 µM 99% | [13]; [18] 82% | [13]; at 50.0 µM 99.1% | [14]; at 100.0 µM 98%
inactive: [1]; at 1.2 µM -4% | [1]; at 3.7 µM -4% | [1]; at 11.0 µM -7% | [1]; at 33.0 µM 19% | [2]; at 1.2 µM -1% | [2]; at 3.7 µM -2% | [2]; at 11.0 µM -2% | [2]; at 33.0 µM 53% | [3]; at 1.2 µM 9% | [3]; at 3.7 µM 6% | [3]; [17] -141% | [3]; at 11.0 µM 12% | [4]; at 1.2 µM 4% | [4]; at 3.7 µM 5% | [4]; [17] -49% | [4]; at 11.0 µM 12% | [4]; at 33.0 µM 38% | [4]; [18] 28% | [5]; at 1.2 µM 0% | [5]; at 3.7 µM -1% | [5]; at 11.0 µM 9% | [5]; at 33.0 µM 38% | [6]; [17] -63% | [7]; at 1.2 µM 2% | [7]; at 3.7 µM 1% | [7]; at 11.0 µM 1% | [7]; at 33.0 µM 13% | [8]; [17] -57% | [8]; [18] -60% | [8]; at 50.0 µM 7.45% | [9]; at 1.2 µM 0% | [9]; at 3.7 µM 9% | [9]; [17] -53% | [9]; at 11.0 µM 18% | [9]; at 33.0 µM 69% | [9]; [18] 69% | [10]; at 1.2 µM 2% | [10]; at 3.7 µM 1% | [10]; at 11.0 µM 0% | [10]; at 33.0 µM 37% | [11]; at 1.2 µM 9% | [11]; at 3.7 µM 2% | [11]; at 11.0 µM 12% | [12]; at 1.2 µM 1% | [12]; at 3.7 µM 2% | [12]; at 11.0 µM 18% | [13]; [17] -122% | [14]; at 1.2 µM 0% | [14]; at 3.7 µM 5% | [14]; at 11.0 µM 15% | [14]; at 33.0 µM 67%

O=C1NC(c2cccc(OCc3ccccc3)c2)Nc2ccccc21 (centres undefined)
inactive: [15]; at 1.2 µM 16% | [15]; at 3.7 µM 20% | [15]; at 11.0 µM 19% | [15]; at 33.0 µM 14% | [15]; at 100.0 µM 6% | [16]; at 1.2 µM -3% | [16]; at 3.7 µM 10% | [16]; at 11.0 µM 0% | [16]; at 33.0 µM 6% | [16]; at 100.0 µM 16% | [2]; at 1.2 µM -7% | [2]; at 3.7 µM -19% | [2]; at 11.0 µM -35% | [2]; at 33.0 µM -22% | [2]; at 100.0 µM -51% | [3]; at 1.2 µM 12% | [3]; at 3.7 µM 12% | [3]; [17] 49% | [3]; at 11.0 µM 8% | [3]; at 33.0 µM 6% | [3]; at 100.0 µM -9% | [4]; at 1.2 µM 13% | [4]; at 3.7 µM 11% | [4]; [17] 42% | [4]; at 11.0 µM 6% | [4]; at 33.0 µM 5% | [4]; at 100.0 µM 0% | [5]; at 1.2 µM -6% | [5]; at 3.7 µM -14% | [5]; at 11.0 µM -11% | [5]; at 33.0 µM -19% | [5]; at 100.0 µM -17% | [6]; [17] 5% | [6]; [18] 35% | [6]; at 50.0 µM 63.9% | [7]; at 1.2 µM -4% | [7]; at 3.7 µM -9% | [7]; at 11.0 µM -5% | [7]; at 33.0 µM -7% | [7]; at 100.0 µM 1% | [8]; [17] 35% | [8]; [18] 38% | [8]; at 50.0 µM 32.5% | [9]; at 1.2 µM 6% | [9]; at 3.7 µM 14% | [9]; [17] 20% | [9]; at 11.0 µM 8% | [9]; at 33.0 µM 4% | [9]; [18] 32% | [9]; at 50.0 µM 67.8% | [9]; at 100.0 µM 1% | [10]; at 1.2 µM -5% | [10]; at 3.7 µM -11% | [10]; at 11.0 µM -7% | [10]; at 33.0 µM -14% | [10]; at 100.0 µM 3% | [11]; at 1.2 µM 1% | [11]; at 3.7 µM 1% | [11]; at 11.0 µM 5% | [11]; at 33.0 µM -4% | [11]; at 100.0 µM -14% | [13]; [17] 36% | [13]; at 50.0 µM 65.2%
active: [3]; [18] 81% | [3]; at 50.0 µM 84.3% | [4]; [18] 74% | [4]; at 50.0 µM 77.8% | [13]; [18] 71%

Cc1cccc2c1C1c3c(C)cccc3C(CC(=O)O)CC1CC2 (centres undefined)
inactive: [1]; at 1.2 µM 2% | [16]; at 1.2 µM 15% | [16]; at 3.7 µM 25% | [16]; at 11.0 µM 53% | [16]; at 33.0 µM 66% | [16]; at 100.0 µM 48% | [2]; at 1.2 µM 0% | [2]; at 3.7 µM 47% | [3]; at 1.2 µM 13% | [3]; [17] 22% | [4]; at 1.2 µM 5% | [4]; at 3.7 µM 61% | [4]; [17] 8% | [5]; at 1.2 µM 5% | [6]; [17] 11% | [7]; at 1.2 µM 16% | [8]; [17] 6% | [9]; at 1.2 µM 10% | [9]; [17] 6% | [10]; at 1.2 µM 5% | [10]; at 3.7 µM 60% | [11]; at 1.2 µM 6% | [12]; at 1.2 µM 10% | [13]; [17] 7% | [14]; at 1.2 µM 11% | [14]; at 3.7 µM 69%
active: [1]; at 3.7 µM 77% | [1]; at 11.0 µM 98% | [1]; at 33.0 µM 96% | [1]; at 100.0 µM 92% | [2]; at 11.0 µM 98% | [2]; at 33.0 µM 97% | [2]; at 100.0 µM 92% | [3]; at 3.7 µM 90% | [3]; at 11.0 µM 97% | [3]; at 33.0 µM 93% | [3]; [18] 96% | [3]; at 50.0 µM 99% | [3]; at 100.0 µM 85% | [4]; at 11.0 µM 98% | [4]; at 33.0 µM 96% | [4]; [18] 98% | [4]; at 50.0 µM 99% | [4]; at 100.0 µM 90% | [5]; at 3.7 µM 83% | [5]; at 11.0 µM 98% | [5]; at 33.0 µM 95% | [5]; at 100.0 µM 90% | [6]; [18] 98% | [6]; at 50.0 µM 99.5% | [7]; at 3.7 µM 90% | [7]; at 11.0 µM 99% | [7]; at 33.0 µM 94% | [7]; at 100.0 µM 88% | [8]; [18] 98% | [8]; at 50.0 µM 98.8% | [9]; at 3.7 µM 71% | [9]; at 11.0 µM 97% | [9]; at 33.0 µM 95% | [9]; [18] 96% | [9]; at 50.0 µM 98.8% | [9]; at 100.0 µM 87% | [10]; at 11.0 µM 98% | [10]; at 33.0 µM 96% | [10]; at 100.0 µM 90% | [11]; at 3.7 µM 71% | [11]; at 11.0 µM 98% | [11]; at 33.0 µM 97% | [11]; at 100.0 µM 90% | [12]; at 3.7 µM 75% | [12]; at 11.0 µM 98% | [12]; at 33.0 µM 96% | [12]; at 100.0 µM 92% | [13]; [18] 97% | [13]; at 50.0 µM 99.2% | [14]; at 11.0 µM 98% | [14]; at 33.0 µM 95% | [14]; at 100.0 µM 88%
